Data: PubChem BioAssay (Tox21)
Results filed as inconclusive are left out. The source made the active and inactive calls. Unless noted, calls come from the whole dose curve; as a rule, active = well fitted curve in the direction sought with a large enough effect in the repeat runs; inconclusive = weak or mixed curves; inactive = no such curve, though single readings can be large; an effect the other way counts as inactive or inconclusive.

Assays:
[1] = molecular target: Retinoic acid receptor RXR-alpha (Homo sapiens) (UniProt P19793); assay: qHTS assay to identify small molecule agonists of the RXR signaling pathway (AID 1159527; calls by dose curve; note: nearly all actives have a fitted effect of over 35% in size)
Method in brief: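 Compounds in DMSO were added to RXR-alpha-UAS-bla HEK 293T cells kept in 2% charcoal-stripped serum, and incubated 16 hr at 37 C with 5% CO2. Reporter signal came from a 2 hr B/G FRET substrate step.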

[2] = qHTS assay to identify small molecule agonists of the RXR signaling pathway - cell viability counter screen (AID 1159529);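 note: HEK 293T cells carrying an RXR-alpha UAS beta-lactamase reporter; nearly all actives have a fitted effect of over 50% in size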
Method in brief: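 Counter screen: CellTiter-Glo luminescence. Cells: RXR-alpha-UAS-bla HEK 293T. Medium: 2% charcoal-stripped FBS. Treatment: 16 h, 37 C. Reagent incubation: 30 min, RT.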

[3] = qHTS assay to identify small molecule antagonists of the retinoid acid receptor (RAR) signaling pathway - cell viability counter screen (AID 1159551); note: nearly all actives have a fitted effect of over 35% in size
Method in brief: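 Seed C3RL4 cells; next day add compound, then retinol to 1 uM final; incubate 6 h at 37 C; add CellTiter-Glo; read luminescence after 30 min at RT.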

[4] = qHTS assay to identify small molecule agonists of the retinoic acid receptor (RAR) signaling pathway (AID 1159553); settings: C3RL4 RARE luciferase reporter, agonist, 6 h; activation: at 73.3 µM (top of the series) unless noted
Method in brief: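 Activation of retinol signaling was monitored via a RARE luciferase reporter in C3RL4 cells. After 6 hr compound treatment at 37 C, detection reagent was added for 30 min at room temperature before luminescence reading.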

[5] = molecular target: Luciferin 4-monooxygenase (Photinus pyralis) (UniProt P08659); assay: qHTS assay to identify small molecule inhibitors of firefly luciferase (AID 1224835); note: nearly all actives have a fitted effect of over 25% in size
Method in brief: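 Inhibition of purified Photinus luciferase is measured by luminescence. Substrate levels (D-luciferin, ATP) sit at their KM values. Each compound is tested in a concentration series.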

[6] = qHTS assay to identify small molecule agonists of the constitutive androstane receptor (CAR) signaling pathway - cell viability counter screen (AID 1224836); note: nearly all actives have a fitted effect of over 45% in size
Method in brief: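 Double-stable HepG2 hepatoma cells (hCAR plus CYP2B6-2.2kb) are treated for 23 h at 37 C with test compounds in 15-point concentration series. PK11195 at 0.75 uM final is co-added. Cell viability is quantified by CellTiter-Fluor.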

[7] = qHTS assay to identify small molecule antagonists of the estrogen related receptor (ERR) signaling pathway from Tox21 library - cell viability counter screen (AID 1224834); note: nearly all actives have a fitted effect of over 30% in size
Method in brief: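 CellTiter-Fluor fluorescence measured; ERR cells; 17.5 h compound incubation at 37 C; 30 min reagent step.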

[8] = qHTS assay to identify small molecule antagonists of the estrogen related receptor (ERR) signaling pathway - cell viability counter screen (AID 1224818);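 note: viability measured after 17.5 h of compound exposure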
Method in brief: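 In the same ERR cell assay, compound-treated wells (17.5 h, 37 C) were multiplexed with a fluorogenic viability reagent, CellTiter-Fluor, read after 30 min to flag cytotoxic substances.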

[9] = qHTS assay to identify small molecule antagonists of the estrogen related receptor signaling pathway with the pleiotropic PPARgamma coactivator (PGC) cell viability counter screen (AID 1224822)
Method in brief: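 Compounds in DMSO, with positive and negative controls, were applied to PGC/ERR cells (2,000/well) and left 17.5 h at 37 C before CellTiter-Fluor detection.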

[10] = qHTS assay to identify small molecule antagonists of the retinoic acid receptor (RAR) signaling pathway (AID 1159552; note: nearly all actives have a fitted effect of over 50% in size)
Method in brief: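 Antagonism of retinol-induced RARE reporter activity was measured in C3RL4 cells. Exposure to compounds and 1 uM final retinol lasted 6 hr at 37 C, with luminescence as endpoint.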
% is set by controls: 0 for no effect and ±100 for the full control effect.

Chain of Retinoic acid receptor RXR-alpha (Homo sapiens) (P19793 whole entry, looked up): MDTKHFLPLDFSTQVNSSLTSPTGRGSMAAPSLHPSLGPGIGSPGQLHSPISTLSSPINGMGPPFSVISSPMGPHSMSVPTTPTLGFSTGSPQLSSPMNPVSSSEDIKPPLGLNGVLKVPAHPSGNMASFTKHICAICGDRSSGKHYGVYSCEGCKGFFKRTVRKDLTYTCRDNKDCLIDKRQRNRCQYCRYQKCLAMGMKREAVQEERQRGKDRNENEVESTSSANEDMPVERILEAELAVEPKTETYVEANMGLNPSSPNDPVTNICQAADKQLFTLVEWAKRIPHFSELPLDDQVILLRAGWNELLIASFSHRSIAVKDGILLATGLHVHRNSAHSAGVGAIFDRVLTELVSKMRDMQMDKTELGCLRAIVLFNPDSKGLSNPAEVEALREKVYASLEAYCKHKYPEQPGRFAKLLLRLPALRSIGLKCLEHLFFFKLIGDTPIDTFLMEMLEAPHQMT
Chain of Luciferin 4-monooxygenase (Photinus pyralis) (P08659 whole entry, looked up): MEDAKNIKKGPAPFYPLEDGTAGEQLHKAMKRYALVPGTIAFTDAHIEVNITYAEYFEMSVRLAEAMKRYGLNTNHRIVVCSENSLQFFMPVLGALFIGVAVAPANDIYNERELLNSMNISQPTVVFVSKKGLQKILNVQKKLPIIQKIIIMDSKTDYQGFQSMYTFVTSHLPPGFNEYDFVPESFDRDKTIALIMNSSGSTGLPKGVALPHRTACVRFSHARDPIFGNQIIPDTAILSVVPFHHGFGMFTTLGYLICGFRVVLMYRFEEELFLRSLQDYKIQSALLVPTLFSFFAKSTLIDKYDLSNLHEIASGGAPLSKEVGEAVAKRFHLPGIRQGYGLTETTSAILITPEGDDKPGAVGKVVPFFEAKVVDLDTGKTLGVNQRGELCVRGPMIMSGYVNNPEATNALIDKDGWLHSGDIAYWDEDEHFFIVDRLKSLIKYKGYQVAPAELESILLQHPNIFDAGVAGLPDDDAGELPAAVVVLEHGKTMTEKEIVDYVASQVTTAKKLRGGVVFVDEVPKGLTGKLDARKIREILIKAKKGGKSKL

Nc1ccc(Br)cc1
inactive: Potency [1] | Potency [2] | outcome [3] | Potency [4] | Potency [5] | Potency [6]

[N-]=[N+]=[N-]
inactive: Potency [1] | Potency [2] | outcome [3] | Potency [7] | Potency [5] | Potency [6]

c1ccc(-c2ccccc2)cc1
inactive: Potency [1] | Potency [2] | outcome [3] | Potency [4] | Potency [7] | Potency [5] | Potency [6]

Nc1ccc(Cc2ccc(N)cc2)cc1
inactive: Potency [1] | Potency [2] | outcome [3] | Potency [4] | Potency [7] | Potency [5] | Potency [6]

ClCCBr
inactive: Potency [1] | Potency [2] | outcome [3] | Potency [7] | Potency [5] | Potency [6]

CC1OC(C)OC(C)O1 (stereo not given)
inactive: Potency [1] | Potency [2] | outcome [3] | Potency [7] | Potency [5] | Potency [6]

C=C(C)CCl
inactive: activation [1] 1.01% [at 6.98 µM] | Potency [2] | outcome [3] | Potency [7] | Potency [5] | Potency [6]

Oc1ccccc1Cl
inactive: Potency [1] | Potency [2] | outcome [3] | Potency [7] | Potency [5] | Potency [6]

CC(C)NC(=O)N1CC(=O)N(c2cc(Cl)cc(Cl)c2)C1=O
inactive: Potency [1] | Potency [2] | outcome [3] | Potency [7] | Potency [5] | Potency [6]

Cn1cc(-c2ccccc2)c(=O)c(-c2cccc(C(F)(F)F)c2)c1
inactive: Potency [1] | Potency [2] | outcome [3] | Potency [4] | Potency [5] | Potency [6]

Cc1cc(Cl)ccc1O
inactive: Potency [1] | Potency [2] | outcome [3] | Potency [7] | Potency [5] | Potency [6]

CN(C)N=O
inactive: Potency [1] | Potency [2] | outcome [3] | Potency [7] | Potency [5] | Potency [6]

O=c1ccc(=O)[nH][nH]1
inactive: Potency [1] | Potency [2] | outcome [3] | Potency [7] | Potency [5] | Potency [6]

CCNc1nc(NC(C)C)nc(SC)n1
inactive: Potency [1] | Potency [2] | outcome [3] | Potency [7] | Potency [5] | Potency [6]

Cc1[nH]c(=O)n(C(C)(C)C)c(=O)c1Cl
inactive: Potency [1] | Potency [2] | outcome [3] | Potency [7] | Potency [5] | Potency [6]

CC(C)N1C(=O)c2ccccc2NS1(=O)=O
inactive: Potency [1] | Potency [2] | outcome [3] | Potency [7] | Potency [5] | Potency [6]

CCN(CC)c1ccccc1
inactive: Potency [1] | Potency [2] | outcome [3] | Potency [7] | Potency [5] | Potency [6]

CC(NC(C)(C)C)C(=O)c1cccc(Cl)c1 (stereo not given)
inactive: Potency [1] | Potency [2] | outcome [3] | outcome [8] | outcome [9] | Potency [7] | Potency [5] | Potency [6]

Cc1ccccc1O
inactive: Potency [1] | Potency [2] | outcome [3] | Potency [4] | Potency [7] | Potency [5] | Potency [6]

O=S(=O)(c1ccc(O)cc1)c1ccc(O)cc1
inactive: Potency [1] | Potency [2] | outcome [3] | Potency [7] | Potency [5] | Potency [6]

CC(C)(C)OOC(=O)c1ccccc1
inactive: Potency [1] | Potency [2] | outcome [3] | Potency [7] | Potency [5] | Potency [6]

CC(=O)C=C(C)C
inactive: Potency [1] | Potency [2] | outcome [3] | Potency [7] | Potency [5] | Potency [6]

c1ccc(OP(Oc2ccccc2)Oc2ccccc2)cc1
inactive: Potency [1] | Potency [2] | outcome [3] | Potency [7] | Potency [5] | Potency [6]

Cc1cccc([N+](=O)[O-])c1
inactive: Potency [2] | outcome [3] | Potency [7] | Potency [5] | Potency [6]

O=C(O)c1ccccn1
inactive: Potency [1] | Potency [2] | outcome [3] | Potency [7] | Potency [5] | Potency [6]

C1CN2CCN1CC2
inactive: Potency [2] | outcome [3] | Potency [7] | Potency [5] | Potency [6]

CC(C)=C[C@@H]1[C@@H](C(=O)OCc2coc(Cc3ccccc3)c2)C1(C)C
inactive: Potency [2] | outcome [3] | Potency [10] | Potency [4] | Potency [7] | Potency [5] | Potency [6]

CCN(CC)CCO
inactive: Potency [2] | outcome [3] | Potency [7] | Potency [5] | Potency [6]

Cc1ccc(N)cc1N
inactive: Potency [2] | outcome [3] | Potency [7] | Potency [6]
